High-throughput results from PubChem.
The entries come from a sample that favours hits as a whole.
Tg IFNy HTS – blocks Toxoplasma gondii growth in the presence of IFN-gamma | AID 1259416 | Toxoplasma gondii growth in IFN-gamma-treated host cells; active compounds read low | activity change, negative = inhibition, % (no concentration beside the values) | 69,000 compounds, 3.8% hits; in the data active = activity change below about -70%, passing the limit was not always enough;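 note: host cells are HeLa cells infected with Toxoplasma gondii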
Numbers stand for hits.

For CC(Cc1cccc(F)c1)NCc1n[nH]c2c1CCC2 (stereo not given) the results were Tg IFNy HTS inactive.
For Cc1cnc(N2CCC3(CCCN3CC3CC3)CC2)nc1 the results were Tg IFNy HTS inactive.
For Cc1cccc(CNC(=O)c2c(O)c3cccnc3n(Cc3ccccc3)c2=O)c1 the results were Tg IFNy HTS -119.
For C#CC1(O)CCC2C3CCC4=CC(=O)CCC4(C)C3CCC21C (stereo not given) the results were Tg IFNy HTS inactive.
For C[C@]12CC[C@H](OC3OC(O)C(O)C(O)C3O)C=C1CCC1C2CC[C@]2(C)[C@@H](c3ccc(=O)oc3)CC[C@]12O (stereo not given in full) the results were Tg IFNy HTS -80.
Screening CCCN1C[C@H]2COC[C@H](CC(=O)NCCc3ccccn3)[C@H]2C1 returned Tg IFNy HTS inactive.
Cn1cc(CN2C[C@H]3COC[C@@]3(COc3ccccn3)C2)cn1 was read as Tg IFNy HTS inactive.
`O=C(c1cccnc1)N1CCC2(CN(Cc3ccsc3)C2)C1` gave Tg IFNy HTS inactive.
`O=C(NCc1ccc(F)cc1F)c1c(O)c2cccnc2n(Cc2ccccc2)c1=O` gave Tg IFNy HTS -104.
Screening C[C@]1(O)CC[C@H]2[C@@H]3CCC4=CC(=O)CC[C@]4(C)[C@@]3(F)[C@@H](O)C[C@@]21C returned Tg IFNy HTS inactive.
C[C@]12CC[C@@H]3c4ccc(O)c(O)c4CC[C@H]3[C@@H]1CC[C@@H]2O was read as Tg IFNy HTS inactive.
Screening COc1cc2c(cc1OC)[C@@H]1C(=O)c3ccc4c(c3O[C@@H]1CO2)CC(C(C)C)O4 (stereo not given in full) returned Tg IFNy HTS -82.
For CN1CCC2(CC1)CCN(C1CSCCSC1)C2 the results were Tg IFNy HTS inactive.
